From PubChem BioAssay (NCI)
Compounds without any hit were thinned out: in the full panel of roughly 83,000, 20% have a hit.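 Compound tested at a single concentration for 48 hours in 96-well plates; a percent growth value below 10 was scored as active.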 Unmarked numbers belong to inactive results. Calls of active or inactive are those of the source.

Key:
Experiment in all cases: NCI-60 one-dose screen, 48 h (100 = growth as untreated, 0 = no growth, -100 = all killed)
Settings in all cases: 10 µM unless noted
NCI-H23 lung = system: NCI-H23 lung
NCI-H226 lung = system: NCI-H226 lung
NCI-H322M lung = system: NCI-H322M lung
HOP-62 NSCLC = system: HOP-62 NSCLC
NCI-H460 lung = system: NCI-H460 lung
HOP-92 NSCLC = system: HOP-92 NSCLC
NCI-H522 lung = system: NCI-H522 lung
A549/ATCC NSCLC = system: A549/ATCC NSCLC
786-0 renal = system: 786-0 renal
COLO 205 colon = system: COLO 205 colon
DU-145 prostate = system: DU-145 prostate
K-562 leukemia = system: K-562 leukemia
MALME-3M melanoma = system: MALME-3M melanoma
MDA-MB-231 breast = system: MDA-MB-231 breast
RXF 393 renal = system: RXF 393 renal
SF-268 CNS = system: SF-268 CNS
SF-295 CNS = system: SF-295 CNS
SF-539 CNS = system: SF-539 CNS
UACC-257 melanoma = system: UACC-257 melanoma
M14 melanoma = system: M14 melanoma

SMILES | growth (NCI-H23 lung) | growth (NCI-H226 lung) [%] | growth (NCI-H322M lung) [%] | growth (HOP-62 NSCLC) | growth (NCI-H460 lung) | growth (HOP-92 NSCLC) | growth (NCI-H522 lung) | growth (A549/ATCC NSCLC) | growth (786-0 renal) | growth (COLO 205 colon) | growth (DU-145 prostate) | growth (K-562 leukemia) | growth (MALME-3M melanoma) | growth (MDA-MB-231 breast) | growth (RXF 393 renal) | growth (SF-268 CNS) | growth (SF-295 CNS) [%] | growth (SF-539 CNS) | growth (UACC-257 melanoma) | growth (M14 melanoma)
CC(C)C1C2=C(NCCN1C(=O)c1ccncc1)C(C)(C)N(Cc1ccccc1)C2=O (stereo not given) | 99.6% | 107 | 110 | 103% | 116% | 103% | 80.9% | 95.2% | 105% | 109% | 105% | 98.1% | 96.6% | 100% | 126% | 96.9% | 96.5 | 108% | 105% | 101%
CN(C)c1ccc(C(=S)c2ccc(N(C)C)cc2)cc1 | 78.9% | 85.9 | 103 | 65.8% | 92.6% | 71.3% | 29% | 67% | 95.6% | 62% | 98.9% | 28.4% | 50.3% | 72.2% | 84.2% | 79.7% | 80 | 77.1% | 81% | 51.1%
Cc1c(O)cc(-c2cnc(N/N=C/c3ccccc3)s2)c(O)c1C | 97.7% | 92.4 | 97.6 | 107% | 102% | 92.6% | 82.3% | 94.1% | 117% | 111% | 105% | 89.9% | 107% | 101% | 102% | 91.6% | 103 | 100% | 95.5% | 95.9%
C#CCOc1ccc2nc(CCl)c(Cl)c(Nc3cccc(C(F)(F)F)c3)c2c1 | 87.8% | 84.7 | 98.1 | 93% | 105% | 94.6% | 36.4% | 94.7% | 76% | 80% | 72% | 38.8% | 59.5% | 55% | 84.1% | 85.3% | 88 | 104% | 93.7% | 81.4%
CC1=C(Cl)C(=O)c2cc(C)ccc2C1=O | 100% | 86.3 | 94.4 | 105% | 115% | 88.5% | 93% | 101% | 102% | 114% | 115% | 102% | 114% | 103% | 84.9% | 88% | 108 | 116% | 106% | 112%
Clc1ccc(-c2cc(-c3ccccc3)nc(N3CCN(CCCNc4ccnc5cc(Cl)ccc45)CC3)n2)cc1 | 69% | 45.9 | 28.2 | 82.1% | -12.8% (active) | 26.6% | 9.55% (active) | 43.6% | -73.2% (active) | -54.2% (active) | 19.2% | -14.7% (active) | -32.8% (active) | -51.7% (active) | -60.5% (active) | 13.5% | 39.6 | -65.7% (active) | 39.2% | -51.8% (active)
O=S(=O)(Nc1ccc2ccccc2c1)c1ccc(-c2cnc(C3CC3)o2)cc1 | 41.1% | 62.1 | 48.7 | 31.6% | 15.2% | 54.2% | -0.255% (active) | 37.6% | 42.7% | 1.46% (active) | 18% | 10.4% | 50.3% | 52.4% | 2.78% (active) | 53.5% | 34.2 | 6.39% (active) | 44.5% | 19.4%
O=C(NCc1ccc(Cn2c(=O)sn(-c3ccccc3)c2=O)cc1)OCc1ccc2cccc(O)c2n1 | -67.4% (active) | 35.6 | 67.4 | -58.2% (active) | 27.2% | -65.3% (active) | -53.5% (active) | -27.3% (active) | -87.7% (active) | -57.4% (active) | -91.7% (active) | -9.02% (active) | -68.7% (active) | -45.7% (active) | -94.3% (active) | -46.2% (active) | 50.2 | -91.7% (active) | -25% (active) | -64.2% (active)
